Results from PubChem BioAssay (Tox21).
Records with an inconclusive call do not appear. Values without a mark were called inactive. Calls come from the whole dose curve; as a rule, active = well fitted cell-killing curve with a large enough effect in the repeat runs; inconclusive = weak or mixed curves; inactive = flat fitted curve, though single readings scatter.

Experiment: qHTS assay to identify small molecule antagonists of the estrogen related receptor (ERR) signaling pathway - cell viability counter screen (AID 1224818)
Conditions: ERR reporter cell line viability counter screen; series mostly up to 46.1 µM; viability change, negative = cytotoxic: at the top concentration
From the text: National Center for Advancing Translational Sciences [NCATS]
NIH Chemical Genomics Center [NCGC]
U.S. Environmental Protection Agency [EPA]
National Institutes of Environmental Health Sciences [NIEHS]
National Toxicology Program [NTP]
U.S. Food and Drug Administration [FDA]
Estrogen related receptors (ERRs), the first orphan nuclear receptors discovered, play an important role in the control of cellular energy metabolism. ERRs are required for high-energy production in response to the environmental challenges. ERR-alpha was also identified as an adverse marker for breast cancer progression; ERR-alpha-positive tumors have a poor prognosis. To screen and to identify environmental compounds that perturb the ERR signaling pathways could provide valuable information for potential therapeutic or preventive measures in the treatment of metabolic disease. To differentiate true ERR antagonists or agonist from cytotoxic substances, the assay is multiplexed with cell viability assay.
Tox21 Assay Protocol Summary:
The ERR cells were dispensed at 2,000 cells/5 ul/well in 1536-well white plates using a Multidrop dispenser. After the assay plates were incubated at a 37 C/5% CO2 incubator for 6 hours, 23 nL of compounds dissolved in DMSO, positive and negative controls or DMSO only was transferred to the assay plate by a pin tool. The plates were incubated at 37 C for 17.5 hours. 1 ul/well of CellTiter-Fluor reagent was added into the assay plates using a Flying Reagent Dispenser. After 30 min incubation at 37 C/5% CO2, the fluorescence intensity in the plates was measured using a ViewLux plate reader.
% is set by controls: 0 for no effect and ±100 for the full control effect.

Row | Structure (SMILES) | viability change, negative = cytotoxic
1 | CC(N=C(NC#N)Nc1ccncc1)C(C)(C)C (stereo not drawn) | 4.81%
2 | O=c1c(O)c(-c2ccc(O)cc2O)oc2cc(O)cc(O)c12 | -14%
3 | CC(=O)[C@H]1CC[C@H]2[C@@H]3CCC4=CC(=O)CC[C@]4(C)[C@H]3CC[C@]12C | -22.7%
4 | CCCCN(CCCC)CC(O)c1cc(Cl)cc2c1-c1ccc(Cl)cc1/C2=C/c1ccc(Cl)cc1 (stereo not drawn) | -4.65%
5 | Cc1cc(C)c(/C=C2\C(=O)Nc3ccccc32)[nH]1 | -10.1%
6 | CN1CCN2c3ccccc3Cc3ccccc3C2C1 (stereo not drawn) | -3.96%
7 | Nc1nc2c(ncn2COCCO)c(=O)[nH]1 | 9.78%
8 | O=C(O)Cc1ccccc1Nc1c(Cl)cccc1Cl | 12.1%
9 | CC[N+](CC)(CC)CCOc1ccc(/C=C/c2ccccc2)cc1 | -11.4%
10 | Oc1ccccc1O | -23.4%
11 | Cc1cc(C(C)(C)C)cc(C)c1CC1=NCCN1 | -1.08%
12 | CC(CCc1ccccc1)NCC(O)c1ccc(O)c(C(N)=O)c1 (stereo not drawn) | -26.4%
13 | O=C1CCc2cc(OCCCCc3nnnn3C3CCCCC3)ccc2N1 | -14.4%
